Measurements: PubChem BioAssay (NCI)
About 79,000 compounds went through this panel and 15% of them were active in at least one assay; those are over-represented in the sample as a whole. Active and inactive are the calls of the source. Cut-off read from the data, not from the text of the source: active = growth inhibition above about 70%; inactive = the rest.

assay: NCI Yeast Anticancer Drug Screen. Data for the mlh1 rad18 strain (AID 175); conditions: S. cerevisiae mlh1 rad18 strain growth inhibition; at 50.0 µM; hits give high values
Outline: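 Compound-treated yeast growth, normalised to vehicle controls. Strain bears defined DNA repair mutations.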

Row | Compound | growth inhibition
1 | CCOC(=O)c1ccc(NC(=O)/C=C/C(=O)O)cc1 | -15.3% (inactive)
2 | Cc1ccc(-n2cnc3c(Cl)ncnc32)cc1 | 3.3% (inactive)
3 | CCOC(=O)N[C@@H]1C(CC(=O)OC)O[C@H]2OC(C)(C)O[C@H]21 (stereo not given in full) | 6.25% (inactive)
4 | COc1ccc(N=Cc2cc(Cl)cc(Cl)c2OC(=O)c2ccccc2)cc1 | -19.2% (inactive)
5 | CSc1nc(N)c(NS(=O)(=O)c2ccc([N+](=O)[O-])cc2)c(=O)[nH]1 | 14.1% (inactive)
6 | CCOc1ncc(C(O)c2ccc(F)cc2)c(OCC)n1 (stereo not given) | 0.3% (inactive)
7 | COc1cc(C(=O)N2C3C4CCC(C)(OC4(C)C)C32)cc(OC)c1OC (stereo not given) | -8.9% (inactive)
8 | CCCCc1c[nH]n(C(N)=NCCSCc2nc[nH]c2C)c1=O | -4.75% (inactive)
9 | CCOC(=O)c1ccc(C(=O)OCC)n1-c1cc2cc(c1)CSCc1cc(cc(-n3c(C(=O)OCC)ccc3C(=O)OCC)c1)CSC2 | -5.15% (inactive)
10 | NC1C=NNC1=O (stereo not given) | -23.9% (inactive)
11 | O=C1CSC(=NCCN=C2NC(=O)CS2)N1 | 28.2% (inactive)
12 | OCC1CC=CCC1 (stereo not given) | 11.6% (inactive)
13 | CC(C)=CCC/C(C)=C/CN | 6.15% (inactive)
14 | O=C(Oc1ccc(OC(=O)c2ccccc2)c(C2CCCCCC2)c1)c1ccccc1 | 9% (inactive)
15 | Cc1[nH]c(=O)nc(N/N=C/c2ccc(Cl)cc2)c1C(=O)Nc1ccc(Cl)cc1 | -12.5% (inactive)
16 | CC(=O)C1(C)CCC2C3CCC4=CC(=O)CCC4=C3CCC21C (stereo not given) | 23.6% (inactive)
17 | CC(C)N1CN(C(C(=O)N[C@@H]2C(=O)N3C2SC(C)(C)C3C(=O)O)c2ccccc2)CSC1=S (stereo not given in full) | -11.2% (inactive)
18 | N#CC(C(=O)C(=O)Nc1cccc(Cl)c1)c1ccccc1 (stereo not given) | -4.2% (inactive)
19 | CCC(C)(CCC(C)C)c1ccncc1 (stereo not given) | 3.05% (inactive)
20 | CCCCOC(OCCCC)C(OCCCC)OCCCC | 38% (inactive)

Row | Compound | growth inhibition
21 | C=CCOC(=O)CC(O)(CC(=O)OCC=C)C(=O)OCC=C | -12.2% (inactive)
22 | CC1=C(C(=O)Nc2ccc([N+](=O)[O-])cc2)C(c2ccc3c(c2)OCO3)C(C(=O)Nc2ccc([N+](=O)[O-])cc2)=C(C)N1 | 7.05% (inactive)
23 | O=C(O)CCC1(c2ccccc2)NC(=O)NC1=O (stereo not given) | -6.75% (inactive)
24 | COc1ccccc1C1C(C(=O)Nc2ccccc2)=C(C)NC(C)=C1C(=O)Nc1ccccc1 | -11.2% (inactive)
25 | C[C@]12CC[C@@H]3c4ccc(OCCCO)c([N+](=O)[O-])c4CC[C@H]3[C@@H]1CCC2=O | 16% (inactive)
26 | C[Si](C)(C)N1CCCC1 | -6.85% (inactive)
27 | CCOCCOC(=O)c1ccc(C(C)C)cc1 | 3.5% (inactive)
28 | NC(=O)c1ccccc1NC(=O)C(=O)C(C(=O)c1ccc2ccccc2c1)C1OC(=O)c2ccccc21 (stereo not given) | 9.15% (inactive)
29 | N#CCCN(c1ccc(C=Nc2ccc(C(=O)O)cc2)cc1)S(=O)(=O)c1ccccc1 | -11.1% (inactive)
30 | CCCCC1=C(C)C/C(=N/Nc2ccc([N+](=O)[O-])cc2[N+](=O)[O-])C(C)C1CCCC (stereo not given) | 21.9% (inactive)
31 | CC(=O)Nc1ccc(S(=O)(=O)N=S(c2ccccc2)c2ccccc2)cc1 | -0.25% (inactive)
32 | CCCCCCCCCCCCSc1nc2c([nH]1)c(=O)n(C)c(=S)n2C | -15.2% (inactive)
33 | CC1(C)OC2C(COCc3ccccc3)=CC(n3ccc(=O)[nH]c3=O)C2O1 (stereo not given) | 14.3% (inactive)
34 | O=C1C=CC(=O)C1N=Nc1ccccc1 | 28.3% (inactive)
35 | CCOC(=O)Nc1ccc(C2SCCN2C(=O)Nc2ccc(Cl)cc2)cc1 (stereo not given) | -11.3% (inactive)
36 | C[C@@]12CCC(=O)C=C1CC[C@H]1C2C(=O)C[C@]2(C)C1CC[C@@]2(O)C(=O)COC(=O)CCC(=O)O (stereo not given in full) | 0.25% (inactive)
37 | O=S(=O)(c1ccc(O)c(Cl)c1)c1ccc(O)c(Cl)c1 | 31.1% (inactive)
38 | CC(C)N(C(=O)C12C3C4C5C3C1(C(=O)N(C(C)C)C(C)C)C5(C#N)C42)C(C)C (stereo not given) | 4.2% (inactive)
39 | NCc1ccccc1F | 4.15% (inactive)
40 | O=C1c2ccccc2C(=O)N1Cc1ccccc1-c1c2nc(c(-c3ccccc3CN3C(=O)c4ccccc4C3=O)c3ccc([nH]3)c(-c3ccccc3CN3C(=O)c4ccccc4C3=O)c3nc(c(-c4ccccc4CN4C(=O)c5ccccc5C4=O)c4ccc1[nH]4)C=C3)C=C2 | -14% (inactive)
